Rows were chosen to be rich in hits. Some 11% of all compounds tested hit in one or more screens of this group.
VACV Venus inh – vaccinia inhibition (Venus reporter) | Vaccinia virus Venus reporter expression, fluorescence | Potency, µM (series often up to 36.5 µM), actives largely listed as inhibitors | 330,000 compounds, 0.46% hits; calls by dose curve; tested in A549 cells; note: nearly all actives have a fitted effect of over 30% in size
NS1 function inh – inhibitors of influenza NS1 protein function; Potency, µM (highest dose often 46.1 µM); 270,000 compounds, 0.4% hits; AID 2326; calls by dose curve; note: actives are rising curves; nearly all actives have a fitted effect of over 50% in size
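OD600 was taken as the measure of yeast growth restored by compound in an NS1-expressing S. cerevisiae strain. Cells had been washed out of glucose medium and diluted 1:100 into galactose -URA medium, pH 6.0.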
Pf growth 96h – P. falciparum growth inhibition at 96 hours | P. falciparum luciferase reporter growth, 96 h | Potency, µM (series often up to 28.7 µM), most hits filed as inhibitors | 320,000 compounds, 6.9% hits | AID 504834
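96 h incubation, 37 C, 5% CO2, of luciferase-reporter P. falciparum-infected RBCs (2% hematocrit, 0.05% parasitemia final) with test compounds; endpoint luminescence.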
Pf growth 48h – inhibits P. falciparum growth in the first generation, 48 h; P. falciparum luciferase growth in erythrocytes, 48 h; Potency, µM (doses to about 28.7 µM), actives largely listed as inhibitors; 310,000 compounds, 5.9% hits; AID 504832
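Luciferase-expressing P. falciparum in infected erythrocytes (2% hematocrit, 0.1% parasitemia final) in RPMI 1640/0.5% Albumax were exposed to compound for 48 hours at 37 C, 5% CO2; growth read as luminescence.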
HCV inhibitor – HCV inhibition. Huh7.5.1 HCVcc-Cre infection, luciferase reporter, 44 h. Potency, µM (series often up to 41.8 µM), most hits filed as inhibitors. 340,000 compounds, 3.4% hits
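Whole-lifecycle infectious HCVcc-Cre system; cells 1,000/well, compound then virus (~0.5 moi) added 4 h after plating, 44 h culture. Luciferase read 15 sec following 15 min substrate incubation, room temp.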
VACV mCherry inh – vaccinia inhibition (mCherry reporter) | 310,000 compounds, 0.63% hits | Potency, µM (doses to about 36.5 µM), usual class: inhibitors | AID 720579 | Vaccinia virus mCherry reporter infection, fluorescence; calls by dose curve; tested in A549 cells; note: nearly all actives have a fitted effect of over 35% in size
HCV confirm – HCV inhibition, cherry-pick confirmation. Potency, µM (highest dose often 41.8 µM), hits mostly inhibitors. HCVcc-Cre infectious virus cell assay, luciferase, inhibition. shares compounds with HCV inhibitor. 640 compounds, 78% hits; note: nearly all actives have a fitted effect of over 80% in size
HCV host tox – host cell cytotoxicity counter-screen for HCV inhibitors; shares compounds with HCV inhibitor; HCV host cell line cytotoxicity counterscreen; Potency, µM (series often up to 41.8 µM), hits mostly inhibitors; 640 compounds, 22% hits;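 note: 44 h compound exposure; nearly all actives have a fitted effect of over 55% in size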
Hits are given with their value; - = inactive; ? = inconclusive; . = no result shown. Unless noted, calls come from the whole dose curve; as a rule, active = well fitted curve in the direction sought with a large enough effect; inconclusive = small, poorly fitted or top-dose-only effect, or another doubt; inactive = no such curve, though single readings can be large; an effect the other way counts as inactive or inconclusive.

SMILES	VACV Venus inh	NS1 function inh	Pf growth 96h	Pf growth 48h	HCV inhibitor	VACV mCherry inh	HCV confirm	HCV host tox
COCCC(=O)N(Cc1ccc2c(c1)OCO2)C(C(=O)NC1CCCCC1)c1ccncc1 (stereo unspecified)	-	-	-	-	-	-	.	.
COc1ccccc1NS(=O)(=O)c1cc(NC(=O)/C=C/c2cccs2)ccc1N1CCOCC1	-	14.1µM	?	11.7µM	?	-	19.9µM	-
Cc1cccc(N2CCc3c2nc2ccccc2c3N)c1	-	-	10.4µM	?	8.91µM	?	22.3µM	-
COC(=O)C[C@]1(C(=O)OC)CN(C#N)N(c2ccc(Cl)cc2)C12c1ccccc1-c1ccccc12	?	-	3.7µM	3.7µM	5.62µM	11.2µM	3.15µM	7.91µM
COc1ccc(/C=N/Nc2nnc(-c3ncc[nH]3)c3ccccc23)cc1	.	-	-	-	-	.	.	.
CCN1/C(=C\C(=S)Nc2ccccc2)Sc2ccccc21	-	-	-	-	6.3µM	-	14µM	?
O=C(C=Cc1ccccc1)Nc1ccccc1	-	.	.	.	-	-	.	.
O=c1c(-c2ccc(O)cc2)coc2cc(O)cc(O)c12	?	-	-	-	0.89µM	11µM	-	-
Cc1cc(SCC(=O)c2ccccc2)n2ncc(-c3ccccc3)c2n1	.	-	-	-	?	.	?	-
COc1cc(OC)cc(-c2c(-c3cccs3)c3cc(-c4ccc5[nH]ccc5c4)ccc3n2C)c1	-	.	2.3µM	6.6µM	11µM	?	14µM	-
CCOc1ccc(NC(=O)C2CCN(S(=O)(=O)c3ccc4c(c3)NC(=O)C(C)S4)CC2)cc1 (stereo unspecified)	.	-	?	?	?	.	.	.
CC(=O)c1sc(NC(=O)CCS(=O)(=O)c2ccc(C)cc2)nc1C	?	.	-	?	2.8µM	-	?	?
CCOC(=O)[C@H]1[C@H]2COc3ccc(C)cc3[C@@H]2N2C(=O)CN(Cc3ccc(C)cc3)C(=O)[C@@]12C	-	.	?	?	-	-	.	.
CCNC(=S)/N=C(\N)Nc1nc(C)c2cc(C)ccc2n1	?	-	-	?	3.2µM	?	?	-
CCOc1nc(-c2ccccc2O)nc2ccccc12	-	-	-	-	?	-	6.3µM	0.89µM
O=C(Cc1csc(Nc2nc(=S)[nH]c3ccccc23)n1)N1CCN(c2cccc(C(F)(F)F)c2)CC1	-	-	-	-	5.62µM	-	12.5µM	12.5µM
COc1ccc(C2(Nc3cccc(C(=O)O)c3C)C(=O)c3ccccc3C2=O)cc1	-	.	.	.	.	-	.	.
CNC(=O)c1[nH]cnc1C(=O)N[C@@H](CCCCNC(=O)OC(C)(C)C)C(=O)OC(C)(C)C	-	-	?	-	-	-	.	.
c1ccc2c(c1)ncc1cccn12	-	-	-	.	-	-	.	.
O=C(/C=C/c1cccs1)Nc1ccc(N2CCOCC2)c(S(=O)(=O)Nc2ccccc2Cl)c1	-	-	?	?	?	-	.	.
N=c1scc(-c2ccccc2)n1/N=C/c1ccco1	-	-	?	-	?	-	25µM	-
Cn1nnnc1Sc1ncnc2scc(-c3ccc(C#N)cc3)c12	.	.	1.9µM	4.7µM	.	.	25µM	25µM
CC(C)CCNC(=O)CCCN1C(=O)c2ccccc2Sc2ncccc21	-	.	.	.	.	-	.	.
CC(=O)NC(c1ccco1)c1cc(Cl)c2ccc(N(C)C)nc2c1O (stereo unspecified)	.	.	-	?	.	.	.	.
CC(C)Cc1ccc(C(C)C(=O)Nc2ccccc2O)cc1 (stereo unspecified)	-	-	-	?	4.5µM	?	4.4µM	10µM
SMILES	VACV Venus inh	NS1 function inh	Pf growth 96h	Pf growth 48h	HCV inhibitor	VACV mCherry inh	HCV confirm	HCV host tox
O=S(=O)(Nc1ccc(-c2ccc(NS(=O)(=O)c3ccccc3)cc2)cc1)c1ccccc1	?	.	.	.	3.2µM	-	13µM	-
C=CCc1ccc(OCCOc2cccc3ccc(C)nc23)c(OC)c1	.	-	?	?	8.9µM	.	13µM	-
CC(=O)c1ccc(N2Cc3ccccc3C3(CCOCC3)C2=N)cc1	.	-	-	-	-	.	.	.
CC#CC[N+](C)(C)CCCCCCCCCCCC	.	-	0.586µM	2.94µM	5.01µM	.	14.1µM	-
COc1ccc(CC(=O)Nc2cccc(-c3nnc(-c4ccc(C)cc4)o3)c2)cc1OC	-	-	-	?	3.16µM	-	6.28µM	-
COc1ccccc1NC(=O)c1ccc2snnc2c1	-	-	-	-	-	-	.	.
O=C(c1cn(-c2ccccc2)nc1-c1cccc([N+](=O)[O-])c1)N1CCCCC1	-	-	-	?	?	-	11µM	-
Cc1cc(C)nc(/N=C(\N)Nc2ccc(CC(=O)OC(C)C)cc2)n1	?	-	?	-	3.5µM	?	2.8µM	-
O=C(/C=C/c1ccccc1)c1ccc2c(c1)OCCCCO2	?	-	-	-	-	?	.	.
Cc1c(N=C2NN=C(c3ccc(Cl)cc3)CS2)c(=O)n(-c2ccccc2)n1C	-	.	?	?	-	-	.	.
Cn1nnnc1SC(C(=O)Nc1cccc(C(F)(F)F)c1)c1ccccc1 (stereo unspecified)	-	-	-	-	-	-	.	.
CNc1ccc(Br)cc(C(=O)/C=C/c2cc(OC)ccc2OC)c1=O	.	?	-	?	5.01µM	.	?	-
c1ccc(-c2sc3ccccc3c2-c2ccc(OCCN3CCCCC3)cc2)cc1	-	.	.	.	-	-	.	.
c1ccc(C2CCCN(Cc3nc(CC4CC4)no3)CC2)cc1 (stereo unspecified)	-	-	-	?	-	-	.	.
CCc1cccc2c(N=O)c(O)[nH]c12	-	-	-	-	-	-	.	.
CSc1ncccc1C(=O)OCC(=O)NC(=O)NCCC(C)C	-	-	-	-	-	-	.	.
CCCCCNc1nc2sc3c(c2c(=O)n1-c1cccc(Cl)c1)CCN(C)C3	-	-	0.17µM	1.5µM	1µM	-	2.2µM	-
Cn1cc(CN2CCN(CCc3ccccc3)C(CCO)C2)cn1 (stereo unspecified)	.	-	-	-	-	.	.	.
CCOC(=O)C1=C(C)N=c2s/c(=C/c3ccco3)c(=O)n2C1c1cccc(OC)c1 (stereo unspecified)	-	?	-	?	?	.	?	-
COc1ccc(-c2cc(C(F)(F)F)nc(SCC(=O)N(C)Cc3ccccc3)n2)cc1	-	.	.	.	.	-	.	.
COc1cc(C#N)c(NC(=O)CN2CCN(CCO)CC2)cc1OC	-	-	-	-	-	-	.	.
CCOc1ccccc1NC(=O)COC(=O)C1CC1	-	.	-	-	-	-	.	.
Cn1c2ccccc2c(=O)c2ccc(C#Cc3ccc(N)cc3)cc21	?	-	9.28µM	-	6.31µM	?	22.3µM	-

High-throughput results as filed in PubChem.
